These results are taken from PubChem BioAssay AID2102 (Southern Research Specialized Biocontainment Screening …, 2009).

Structures are written as SMILES. Screen size: about 1,100 compounds; about 210 (19%) were called active. The rule behind the calls is not given here. These entries were drawn from the full list. Entries with a potency or affinity are not part of this list.

The nature of the test: host cell cytotoxicity, dose response, cytotoxicity control for SV40 T antigen inhibitor project, selected hits (AID 2102).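 Note: cells exposed to compounds for 72 hours.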 The note with it: Host cell viability cytotoxicity counter-screen; series mostly up to 50 µM. For orientation: Counterscreens check selectivity or assay interference.
Regarding `Cc1cc(C)n(CCc2nc(-c3ccco3)cs2)n1`, the result was inactive. On to `Nc1ccc(-c2nc3c(Cl)c(N)ccc3[nH]2)cc1`, for which the result was inactive. For the compound `Nc1ccc2nc(CCCCCCc3nc4ccc(N)cc4[nH]3)[nH]c2c1`, the compound was classed as inactive. The same measure for `O=C1NC(=NCc2ccccc2)S/C1=C/c1ccc(O)cc1`: “inactive”; for `CC(C)C(C(=O)O)N1C(=O)/C(=C/C=C/c2ccco2)SC1=S` (stereo not given): “inactive”; for `C/C(=N/NC(=O)CSc1nc2ccccc2n1C)c1ccc(O)cc1`: “inactive”. For the compound `COc1ccc(NC2CCCN(C(=O)CCCn3cncn3)C2)cc1` (stereo not given), the call was inactive.

Consider `O=C1NC(=O)/C(=C/c2ccc(O)cc2)S1`, for which the result was inactive. In the case of `O=C(O)Cc1c[nH]c2cccc(O)c12`, the compound was classed as inactive. For `O=C(CCc1ccc(O)c(O)c1)N/N=C/c1cc2c(cc1[N+](=O)[O-])OCO2`, the result was inactive. Then `COc1ccc(CC(=O)N/N=C(\C)CC(=O)Nc2ccc(N(C)C)cc2)cc1OC`, with “inactive”; and `COc1ccc(/C=N/NC(=O)CCc2n[nH]c(=O)[nH]c2=O)cc1O`, with “inactive”. Consider `COc1cc(/C=C2\C(=O)NN(c3ccccc3)C2=O)ccc1OCC(N)=O`, for which the compound was called inactive. The same measure for `Cc1nnc(Nc2ccc(O)cc2)[nH]c1=O`: “inactive”; for `O=S1(=O)N=C(Nc2ccc(O)cc2)c2ccccc21`: “inactive”; for `CCOc1cc(/C=N/NC(=O)CCc2n[nH]c(=O)[nH]c2=O)ccc1O`: “inactive”. In the case of `C=CCn1c(SCC(=O)c2ccc(O)c(O)c2)nnc1-c1cccnc1`, the compound was classed as inactive. Then `CCOC(=O)CNc1c(-c2ccc(O)cc2)nc2ccccn12`, with “inactive”; and `O=C(Nc1cccc(N2C(=O)C=CC2=O)c1)c1cccs1`, with “inactive”; and `COc1cc(/C=N/N=C(\N)c2nonc2N)ccc1O`, with “inactive”. In the case of `COc1cc(C=C2C(=O)c3ccccc3C2=O)ccc1O`, the outcome was inactive. On to `COc1cc(-c2cc(=O)c3c(O)c(OC)c(OC)c(O)c3o2)ccc1O`, for which the result was inactive. The same measure for `O=C(CC(=O)N/N=C/c1ccc(O)cc1)N/N=C/c1ccc(O)cc1`: “inactive”. The same measure for `O=C(N/N=C/c1ccc(O)c(O)c1)N/N=C/c1ccc(O)c(O)c1`: “inactive”. Then `Oc1ccc(Nc2nc(Cl)nc(NCc3ccco3)n2)cc1`, with “inactive”. On to `CCOc1cc(-c2ccc(N)c(OCC)c2)ccc1N`, for which the compound was classed as inactive.

For the compound `Nc1cc(C(=O)O)ccc1Nc1ccccc1`, the call was inactive.

In the case of `Oc1ccc(-c2cn3c(n2)SCC3)cc1O`, the outcome was inactive.

For `COc1cc(/C=C/C(=O)OCC(=O)Nc2ccc(S(N)(=O)=O)cc2)ccc1O`, the compound was called inactive. Then `Nc1ccc2nc(CCCO)[nH]c2c1`, with “inactive”; and `COc1cc(/C=N/NC(=O)c2cccc([N+](=O)[O-])c2)ccc1O`, with “inactive”; and `COc1cc(C=C(C(C)=O)C(C)=O)ccc1O`, with “inactive”.

As to `O=c1ccc2cc(O)c(O)cc2o1`, the compound was called inactive. The same measure for `O=C(Nc1ccc(O)cc1)/C(=C\c1ccncc1)NC(=O)c1ccccc1`: “inactive”.

As to `Cc1nnc(N/N=C/c2c(O)n(-c3cccc(C(F)(F)F)c3)c(=O)c3ccccc23)[nH]c1=O`, the result was inactive. Then `COc1ccc(-c2cc(=O)oc3c(O)c(O)ccc23)cc1`, with “inactive”; and `O=C1CCCC/C1=C\Nc1ccc(O)cc1`, with “inactive”; and `O=c1cc(CN2CCN(Cc3ccccc3)CC2)c2ccc(O)c(O)c2o1`, with “inactive”.

With `Oc1cnn(-c2ccccc2)c1`, the compound was classed as inactive. The same measure for `Nc1cc(CN2C(=O)c3ccccc3C2=O)cc(Cl)c1O`: “inactive”; for `COc1cc(/C=N/Nc2ccnc(=O)[nH]2)ccc1O`: “inactive”; for `COc1ccc(NC2CCCN(C(=O)c3ccc(OC)cc3OC)C2)cc1` (stereo not given): “inactive”.

With `COc1ccc(NC2CCCN(C(=O)CCn3cccn3)C2)cc1` (stereo not given), the compound was classed as inactive. Consider `COc1cc(/C=N/NC(=O)c2c(-c3ccccc3)noc2C)ccc1O`, for which the call was inactive. As for `C/C(CC(=O)Nc1ccc2ccccc2c1)=N\NC(=O)c1ccc(O)c(O)c1`, the result was inactive. Turning to `O=C(Nc1ccc(O)cc1)C1CC=CCC1` (stereo not given), the result was inactive. With `CC(C)C(=O)c1ccc(O)c(O)c1`, the call was inactive. For the compound `Cc1ccc(S(=O)(=O)N2CCN(CC(=O)N/N=C\c3ccc(O)c(O)c3)CC2)cc1`, the call was inactive. Then `CCCSc1nc(O)c(C(c2ccc(OC)c(O)c2)c2c(O)nc(SCCC)n(C)c2=O)c(=O)n1C`, with “inactive”; and `COc1cc(Cn2nnc3ccccc32)ccc1O`, with “inactive”.

In the case of `Cc1ccc2c(c1C)NC(C(=O)O)C1CC=CC21` (stereo not given), the outcome was inactive. Then `CC(/C=N/n1c(-c2n[nH]c3c2CCC3)n[nH]c1=S)=C\c1ccco1`, with “inactive”; and `Nc1nc(-c2cccs2)c(NC(=O)c2ccccc2)s1`, with “inactive”. Then `O=C1CNC(=S)N1CCc1ccc(O)c(O)c1`, with “inactive”.

For the compound `N#CC1=C2SCN(Cc3ccco3)CN2C(=O)CC1c1ccc(Cl)cc1` (stereo not given), the call was inactive.

For the compound `Cc1cc(SCC(=O)N/N=C/c2ccc(O)c(O)c2)nc2ccccc12`, the result was inactive. As to `CCn1c(/C=C/c2ccc(O)c(O)c2)nc2ccccc2c1=O`, the compound was called inactive. The same measure for `O=C(CSc1nc2ccccc2o1)N/N=C/c1ccc(O)c(O)c1`: “inactive”; for `O=C(N/N=C/c1ccc(O)c(O)c1)c1cc(-c2ccccc2)nc2ccccc12`: “inactive”. The same measure for `O=C1ON=C(c2ccccc2)/C1=C/c1ccc(O)c(O)c1`: “inactive”; for `O=C1C=CC(=O)N1c1ccc(O)cc1`: “inactive”; for `Cc1nc(Cl)cc(N/N=C/c2ccc(O)cc2)n1`: “inactive”. Turning to `CCOc1ccc(N2Nc3n[nH]c(N)c3N2)cc1`, the call was inactive. Then `Cc1c(NC(=O)CN2CCN(c3ccc(O)cc3)CC2)c(=O)n(-c2ccccc2)n1C`, with “inactive”; and `O=C1CC(N2CCN(c3ccc(O)cc3)CC2)C(=O)N1Cc1cccs1` (stereo not given), with “inactive”; and `Cc1nc2ccc(N=NN(C)C)cc2[nH]1`, with “inactive”.

For `O=C(Cn1c(=O)oc2ccccc21)Nc1n[nH]c(=S)s1`, the compound was classed as inactive. The same measure for `Cc1cc(C)c2c(CCl)cc(=O)oc2c1`: “inactive”; for `CCSS(=O)(=O)c1cccc2cccnc12`: “inactive”; for `O=C1/C(=C/c2ccncc2)SC(=S)N1Nc1ccccc1`: “inactive”. `CCc1cc2c(Nc3ccc(O)cc3)nc(C)nc2s1`: the compound was called inactive. Then `CCOC(=O)N1CCN(c2ccc(O)cc2)CC1`, with “inactive”; and `O=C(c1ccc2ncsc2c1)N1CCN(c2ccc(O)cc2)CC1`, with “inactive”. Then `O=C(C1CC1)N1CCN(c2ccc(O)cc2)CC1`, with “inactive”.

With `Cc1cc(NC(=O)CN2CCN(c3ccc(O)cc3)CC2)no1`, the result was inactive. On to `O=C(CCC(=O)N1CCN(c2ccc(O)cc2)CC1)c1cccs1`, for which the compound was classed as inactive. Regarding `COc1ccc(N2CCN(C(=O)CN(c3ccccc3)S(C)(=O)=O)CC2)cc1`, the compound was classed as inactive.

Regarding `CNC(=O)c1ccc(-c2sc3nc(N4CCOCC4)c4c(c3c2N)CC(C)(C)OC4)o1`, the call was inactive. Consider `CN1CC(C(=O)O)Cc2c1ccc1ccccc21` (stereo not given), for which the outcome was inactive. Regarding `COc1cc(C(=O)Nc2ccc(O)cc2)ccc1OC(C)=O`, the outcome was inactive. With `CN(C)c1ccc(NC(N)=S)cc1`, the compound was called inactive. For `COc1cc(/C=N/NC(=O)c2cccc(S(=O)(=O)N3CCCC3)c2)ccc1O`, the compound was classed as inactive.

On to `Cc1nc(-c2ccc(O)c(O)c2)cs1`, for which the call was inactive. Take `Cc1ccc(S(=O)(=O)Nc2nc(C)cc(N/N=C/c3ccc(O)cc3)n2)cc1`: the call was inactive. The same measure for `CCOc1cc(/C=C2\SC(=O)N=C2N)ccc1O`: “inactive”; for `Nc1nc2ccc(N3CCOCC3)cc2s1`: “inactive”; for `COc1cc(C(=O)Nc2ccc(N(C)C)cc2)cc(OC)c1OC`: “inactive”.

On to `Oc1ccc(-c2csc(Nc3ccccn3)n2)cc1O`, for which the outcome was inactive. As for `CN(C)c1ccc(Nc2nc(-c3cccnc3)cs2)cc1`, the compound was called inactive. Consider `CC(C)c1ccc(S(=O)(=O)N2CCN(CCC(=O)Nc3ccc(N(C)C)cc3)CC2)cc1`, for which the call was inactive. Regarding `CC(=O)c1cccc(S(=O)(=O)N2CCCC(c3nc(-c4ccc(C)o4)no3)C2)c1` (stereo not given), the compound was classed as inactive. On to `Cc1cc(C)nc(SCc2cc(=O)c(OC(=O)c3ccc(S(=O)(=O)N4CCCC4)cc3)co2)n1`, for which the result was inactive.

`Nc1nc(-c2ccco2)cs1`: the compound was classed as inactive. Then `Cc1ccsc1/C=N/n1c(-c2cccnc2)n[nH]c1=S`, with “inactive”; and `COc1cc(/C=N/NC(=O)c2ccoc2C)cc(OC)c1O`, with “inactive”. Turning to `O=C(CCN1C(=O)/C(=C/c2ccco2)SC1=S)Nc1ccc(C(=O)O)c(O)c1`, the outcome was inactive. As to `O=C(CCN1C(=O)/C(=C\c2ccco2)SC1=S)Nc1ccc(C(=O)O)c(O)c1`, the call was inactive. The same measure for `COc1cc(/C=N/NC(=O)CSc2ccccn2)ccc1O`: “inactive”; for `Cc1ccc(NC(=O)CN2C(=O)N/C(=C\c3cccn3-c3cccc(C(=O)O)c3)C2=O)cc1`: “inactive”.

Take `CN(C)c1ccc(N2C(=O)CC(Nc3ccc(N4CCOCC4)cc3)C2=O)cc1` (stereo not given): the result was inactive. Then `Oc1ccc(/C=N/Nc2nccnc2Cl)cc1`, with “inactive”; and `Cc1cc(O)ccc1N/C=C1\CCCC1=O`, with “inactive”; and `O=c1c2c([N+](=O)[O-])cc([N+](=O)[O-])cc2sn1Cc1ccccc1`, with “inactive”.

For `CC1(C)N([O-])c2cc([N+](=O)[O-])ccc2[N+]1=O`, the call was inactive. Regarding `Cn1c(SCC(=O)c2ccc(O)c(O)c2)nnc1-c1cccs1`, the result was inactive. Regarding `O=c1cc(-c2ccc(Br)cc2)[nH][nH]1`, the compound was called inactive.

Take `O=C(NC(=S)Nc1ccc(O)cc1)c1ccccc1Cl`: the outcome was inactive. For `COc1cc(/C=N/Nc2nc3ccccc3[nH]2)cc(OC)c1O`, the compound was classed as inactive. Then `Nc1ccc2nc(CCCCCCCCc3nc4ccc(N)cc4[nH]3)[nH]c2c1`, with “inactive”; and `Cc1ccnc(-n2sc3ccccc3c2=O)n1`, with “inactive”.

In the case of `O=c1c2ccccc2sn1-c1nccs1`, the compound was classed as inactive. Then `COc1ccc(/C=N/NC(=O)c2ccoc2C)cc1O`, with “inactive”; and `O=C(Nc1ccc(O)cc1)c1ccc2c(c1)C(=O)N(N1C(=O)c3ccccc3C1=O)C2=O`, with “inactive”. `CC(C)c1ccc(C2CC(=O)N3CN(C)CSC3=C2C#N)cc1` (stereo not given): the compound was called inactive.

For `O=C(CCCCl)NC1=NN(c2ccccc2)C(=O)C1`, the result was inactive.

In the case of `CCOc1cc(/C=C2/N=C(C)C(C(=O)OC)=C2O)ccc1O`, the outcome was inactive. For the compound `NC1=NC(=O)/C(=C\c2ccco2)S1`, the result was inactive. The same measure for `O=c1[nH]c2ccc(NCc3ccc(F)cc3)cc2[nH]1`: “inactive”; for `C=CCOc1ccccc1CNc1ccc2[nH]c(=O)[nH]c2c1`: “inactive”.

Consider `COc1cc(/C=N/NC(=O)c2ccccc2O)ccc1OC(=O)CC1SC(=O)NC1=O` (stereo not given), for which the result was inactive.
